According to PubChem BioAssay (NCATS):
Results filed as inconclusive are left out. Calls of active or inactive are those of the source. Unless noted, calls come from the whole dose curve; as a rule, active = well fitted curve in the direction sought with a large enough effect; inconclusive = small, poorly fitted or top-dose-only effect, or another doubt; inactive = no such curve, though single readings can be large; an effect the other way counts as inactive or inconclusive.

Assays:
Furin (Homo sapiens) = Furin (Homo sapiens) (UniProt P09958); test: Furin counterscreen qHTS for Zika virus inhibitors (AID 1347149);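 note: purified recombinant full-length human furin enzyme at 5 nM; fluorescence gain from furin cutting a BOC-RVRR-AMC peptide substrate over 15 min; top concentration of the series differs between compounds; nearly all actives have a fitted effect of over 70% in size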
Furin (Homo sapiens), sequence (P09958 whole entry, looked up): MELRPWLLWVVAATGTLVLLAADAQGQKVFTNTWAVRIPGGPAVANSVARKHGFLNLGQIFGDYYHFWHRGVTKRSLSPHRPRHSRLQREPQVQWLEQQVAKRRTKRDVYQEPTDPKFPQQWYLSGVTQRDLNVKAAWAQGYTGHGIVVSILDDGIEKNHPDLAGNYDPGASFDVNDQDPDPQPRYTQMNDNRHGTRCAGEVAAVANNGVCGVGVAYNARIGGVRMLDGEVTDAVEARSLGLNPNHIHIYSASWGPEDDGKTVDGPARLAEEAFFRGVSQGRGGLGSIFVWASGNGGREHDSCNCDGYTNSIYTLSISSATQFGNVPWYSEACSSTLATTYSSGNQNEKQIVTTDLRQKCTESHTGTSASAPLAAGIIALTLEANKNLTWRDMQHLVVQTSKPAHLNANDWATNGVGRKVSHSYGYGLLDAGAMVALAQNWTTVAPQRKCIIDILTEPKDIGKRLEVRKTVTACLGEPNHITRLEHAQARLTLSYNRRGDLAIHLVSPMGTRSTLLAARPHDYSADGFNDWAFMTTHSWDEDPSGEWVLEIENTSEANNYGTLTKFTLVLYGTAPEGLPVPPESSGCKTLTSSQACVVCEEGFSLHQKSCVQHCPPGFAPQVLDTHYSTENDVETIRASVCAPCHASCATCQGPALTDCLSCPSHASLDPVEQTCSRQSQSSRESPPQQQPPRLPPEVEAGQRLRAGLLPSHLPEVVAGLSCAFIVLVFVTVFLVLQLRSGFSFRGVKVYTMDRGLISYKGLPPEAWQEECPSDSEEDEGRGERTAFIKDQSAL
Procedure, shortened: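 Fluorogenic cleavage of BOC-RVRR-AMC (2 microM final, Km ~15 µM) was monitored (ex 340, em 450 nm) at 37C after 15 min RT preincubation of 5 nM furin with compounds in HEPES pH 7.0 buffer with CaCl2 and Triton X-100. Percent inhibition was fitted to a 4-parameter Hill curve.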

[1] = Confirmatory screen NINDS Rhodamine qHTS for Zika virus inhibitors (AID 1347161); note: nearly all actives have a fitted effect of over 60% in size; note: potency is the fitted concentration of half-maximal effect
Procedure, shortened: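 Rhodamine110-peptide cleavage (1.5 µM substrate) by 25 nM linked NS2B-NS3 enzyme at pH 8.0 (Tris, Tween 20), after 15 min RT preincubation with compounds; 15-min fluorescence change normalized to controls and Hill-fitted.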

[2] = Tertiary RLuc qRT-PCR qHTS assay for Zika virus inhibitors (AID 1347169); note: top concentration of the series differs between compounds; nearly all actives have a fitted effect of over 55% in size
Procedure, shortened: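 Vero cells (1,000 per well) plated overnight at 37 degrees C, treated with compound in DMSO, then infected with recombinant ZIKV-RLuc (Cambodian) at MOI 1-2 for 48-72 hrs. Live-cell Renilla luciferase substrate added; luminescence read after 1-1.5 hrs.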

[3] = Vero cells viability qHTS for Zika virus inhibitors (AID 1347167)
Procedure, shortened: (§1)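 Counter-screen for cytotoxicity of hits from NS2B-NS3 protease qHTS. Overnight-attached cells (2.5 x 10^5 cells/mL, DMEM/4% FBS) were dosed in titration, incubated 24 to 48 hours, then assayed by CellTiter Glo.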

[4] = HepG2 cells viability qHTS for Zika virus inhibitors (AID 1347168)
Procedure, shortened: as §1

[5] = system: Zika virus NS2B-NS3 protease (linked construct); test: Confirmatory screen NINDS AMC qHTS for Zika virus inhibitors (AID 1347152); note: potency is the fitted concentration of half-maximal effect; nearly all actives have a fitted effect of over 70% in size
Procedure, shortened: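 Purified NS2B-NS3 protease with NS2B hydrophilic domain linked to NS3 protease domain by flexible linker, 1 nM final in 10 mM Tris-HCl pH 8.0, 0.01% Tween 20. Compounds preincubated 15 min, room temperature; Bz-Nle-KRR-AMC 10 microM (Km 18.3 µM); 15-min fluorescence change, 4-parameter Hill fit.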

[6] = ZIKV-mCherry secondary qHTS for Zika virus inhibitors (AID 1347158); note: top concentration of the series differs between compounds
Procedure, shortened: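 After overnight seeding at 37 °C, Vero cells receive compound and then ZIKV-mCherry (MOI 1). Following 48-72 h infection, cells are fixed, counterstained with Hoechst, and imaged; percent infected cells is derived from an mCherry intensity cut-off of 450 RFU.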

[7] = system: Zika virus NS2B-NS3 protease (linked); test: 384 well plate NINDS AMC confirmatory qHTS for Zika virus inhibitors (AID 1347163); note: potency is the fitted concentration of half-maximal effect; nearly all actives have a fitted effect of over 50% in size
Procedure, shortened: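 Linked protease 5/30/60 nM final; cpds up to 1 mM final, ~15 min preinc. Substrate Ac-VKTGKR-AMC 30 microM final. RT, dark, 25 min; FI ex 355/em 460; normalized to no-enzyme/no-inhibitor ctrls.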

[8] = system: Zika virus NS2B-NS3 protease (linked construct); test: 384 well plate NINDS Rhodamine confirmatory qHTS for Zika virus inhibitors (AID 1347164);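 note: fluorescence from protease cleavage of Ac-LKRR-rhodamine 110 substrate; nearly all actives have a fitted effect of over 65% in size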; note: potency is the fitted concentration of half-maximal effect
Procedure, shortened: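 Linked protease at a final 5 nM, 30 nM or 60 nM was preincubated ~15 min with compounds, then given 10 microM Ac-LKRR-Rhodamine 110. Fluorescence (ex 485/em 538 nm) after 25 min in the dark at room temperature.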

[9] = biological target: Rap guanine nucleotide exchange factor 3 (Homo sapiens) (UniProt O95398); test: Confirmatory qHTS for antagonist of cAMP-regulated guanine nucleotide exchange factor 3 (EPAC1) (AID 1645880); note: nearly all actives have a fitted effect of over 55% in size; note: potency is the fitted concentration of half-maximal effect
Rap guanine nucleotide exchange factor 3 (Homo sapiens), sequence (O95398 whole entry, looked up): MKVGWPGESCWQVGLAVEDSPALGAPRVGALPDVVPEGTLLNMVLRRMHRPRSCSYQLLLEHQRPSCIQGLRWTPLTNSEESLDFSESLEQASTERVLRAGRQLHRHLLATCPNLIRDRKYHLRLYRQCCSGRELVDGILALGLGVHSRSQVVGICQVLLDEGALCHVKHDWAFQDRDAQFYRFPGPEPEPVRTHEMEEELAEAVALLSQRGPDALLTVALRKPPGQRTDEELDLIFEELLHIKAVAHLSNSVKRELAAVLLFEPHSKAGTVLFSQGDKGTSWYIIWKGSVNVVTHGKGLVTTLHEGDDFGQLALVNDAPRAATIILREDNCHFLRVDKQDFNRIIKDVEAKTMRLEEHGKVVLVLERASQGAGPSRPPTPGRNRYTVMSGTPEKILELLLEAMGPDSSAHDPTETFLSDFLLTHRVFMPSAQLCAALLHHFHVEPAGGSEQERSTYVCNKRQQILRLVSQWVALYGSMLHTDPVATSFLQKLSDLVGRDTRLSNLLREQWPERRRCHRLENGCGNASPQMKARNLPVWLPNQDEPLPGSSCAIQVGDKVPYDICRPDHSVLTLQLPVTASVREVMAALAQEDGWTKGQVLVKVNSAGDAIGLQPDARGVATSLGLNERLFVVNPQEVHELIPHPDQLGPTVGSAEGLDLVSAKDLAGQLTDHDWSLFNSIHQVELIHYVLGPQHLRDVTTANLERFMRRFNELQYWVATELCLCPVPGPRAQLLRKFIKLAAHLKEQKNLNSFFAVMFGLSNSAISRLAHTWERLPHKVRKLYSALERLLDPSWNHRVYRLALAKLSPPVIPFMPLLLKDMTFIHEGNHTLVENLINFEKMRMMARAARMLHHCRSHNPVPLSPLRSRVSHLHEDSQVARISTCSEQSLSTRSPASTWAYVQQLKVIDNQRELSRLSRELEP
Procedure, shortened: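 Nucleotide exchange uses 100 nM EPAC1, 250 nM RAP1B-BODIPY-GDP and 50 uM GDP, with compounds in a concentration-titration series. After 5 min at room temperature, fluorescence (480 nm ex/540 nm em) is read every 5 min for 30 min. Data are normalized to control ATA and DMSO.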

[10] = biological target: Rap guanine nucleotide exchange factor 3 (Homo sapiens) (UniProt O95398); test: Confirmatory qHTS for agonist of cAMP-regulated guanine nucleotide exchange factor 3 (EPAC1) (AID 1645881);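 note: EPAC1 catalysed release of BODIPY-GDP from Rap1B seen as fluorescence loss; nearly all actives have a fitted effect of over 75% in size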
[11] = biological target: Rap guanine nucleotide exchange factor 4 (Homo sapiens) (UniProt Q8WZA2); test: Confirmatory qHTS for agonist of cAMP-regulated guanine nucleotide exchange factor 4 (EPAC2) (AID 1645884);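 note: nucleotide exchange releases bodipy-GDP from Rap1 and this lowers its fluorescence; nearly all actives have a fitted effect of over 65% in size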
Rap guanine nucleotide exchange factor 4 (Homo sapiens), sequence (Q8WZA2 whole entry, looked up): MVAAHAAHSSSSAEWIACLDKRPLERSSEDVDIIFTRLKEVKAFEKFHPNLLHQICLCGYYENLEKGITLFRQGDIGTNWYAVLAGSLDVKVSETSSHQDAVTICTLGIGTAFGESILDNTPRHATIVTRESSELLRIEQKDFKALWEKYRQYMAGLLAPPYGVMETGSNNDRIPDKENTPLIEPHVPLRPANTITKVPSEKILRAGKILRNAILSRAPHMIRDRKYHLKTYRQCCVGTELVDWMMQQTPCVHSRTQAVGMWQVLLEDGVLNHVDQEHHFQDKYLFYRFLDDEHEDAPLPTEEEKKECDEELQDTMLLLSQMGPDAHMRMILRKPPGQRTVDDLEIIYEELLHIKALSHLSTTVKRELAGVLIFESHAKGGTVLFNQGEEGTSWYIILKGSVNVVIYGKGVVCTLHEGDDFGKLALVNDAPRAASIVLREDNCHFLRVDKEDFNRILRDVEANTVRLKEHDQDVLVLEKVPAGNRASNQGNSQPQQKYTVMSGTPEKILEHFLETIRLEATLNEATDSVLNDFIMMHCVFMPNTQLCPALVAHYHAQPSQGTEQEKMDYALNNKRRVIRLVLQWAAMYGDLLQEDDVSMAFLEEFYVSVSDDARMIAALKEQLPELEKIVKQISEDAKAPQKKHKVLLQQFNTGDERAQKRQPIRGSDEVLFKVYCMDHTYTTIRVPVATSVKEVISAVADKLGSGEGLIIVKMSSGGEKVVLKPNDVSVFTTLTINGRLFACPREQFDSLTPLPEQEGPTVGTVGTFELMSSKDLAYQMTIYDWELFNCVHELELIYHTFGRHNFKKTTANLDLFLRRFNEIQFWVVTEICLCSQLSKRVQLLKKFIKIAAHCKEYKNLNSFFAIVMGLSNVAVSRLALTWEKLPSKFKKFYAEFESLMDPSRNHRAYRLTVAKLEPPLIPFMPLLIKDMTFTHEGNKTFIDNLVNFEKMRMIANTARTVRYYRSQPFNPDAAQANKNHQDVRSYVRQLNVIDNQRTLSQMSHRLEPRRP

[12] = biological target: Rap guanine nucleotide exchange factor 4 (Homo sapiens) (UniProt Q8WZA2); test: Confirmatory qHTS for antagonist of cAMP-regulated guanine nucleotide exchange factor 4 (EPAC2) (AID 1645885); note: nearly all actives have a fitted effect of over 25% in size
[13] = biological target: Rap guanine nucleotide exchange factor 3 (Homo sapiens) (UniProt O95398); test: Counterscreen qHTS for antagonist of cAMP-regulated guanine nucleotide exchange factor 3 (EPAC1) (AID 1645888);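 note: fluorescence loss as bound BODIPY-GDP is released from Rap1B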
Procedure, shortened: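 Measured: fluorescence of BODIPY-GDP bound to Rap1B, which falls as exchange proceeds. Conditions include 50 uM competing GDP, 5 and 30 min reads, and a later cAMP challenge for antagonist detection.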

[14] = biological target: Tumor susceptibility gene 101 protein (Homo sapiens) (UniProt Q99816); test: qHTS Assay for Iinhibitors of HIV-1 Budding by Blocking the Interaction of PTAP/TSG101: Hit Validation (AID 651600); note: nearly all actives have a fitted effect of over 70% in size
Tumor susceptibility gene 101 protein (Homo sapiens), sequence (Q99816 whole entry, looked up, the tested form may be a part): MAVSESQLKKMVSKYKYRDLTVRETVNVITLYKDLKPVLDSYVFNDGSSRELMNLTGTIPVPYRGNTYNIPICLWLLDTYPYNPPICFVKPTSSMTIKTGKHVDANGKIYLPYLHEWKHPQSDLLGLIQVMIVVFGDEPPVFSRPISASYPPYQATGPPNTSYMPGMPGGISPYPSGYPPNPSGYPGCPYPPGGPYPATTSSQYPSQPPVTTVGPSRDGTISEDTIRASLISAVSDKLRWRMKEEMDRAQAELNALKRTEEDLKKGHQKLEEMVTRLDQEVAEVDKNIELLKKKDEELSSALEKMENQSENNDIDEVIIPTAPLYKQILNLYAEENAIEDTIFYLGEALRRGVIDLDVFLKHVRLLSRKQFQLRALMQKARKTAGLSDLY
Procedure, shortened: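 Fluorescence polarization binding assay: Tsg101 binding domain (10 uM final) pre-dispensed with compounds, then FITC-labeled PTAP-motif peptide (50 nM final) added; 20 min at r.t. in HEPES pH 7.5 buffer with NaCl, Tween 20, EDTA, TCEP.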

[15] = biological target: Glucocorticoid receptor (Homo sapiens) (UniProt P04150); test: GR-GFP Redistribution (AID 450;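 active = compounds whose dose series gives a full or clear partial fitted curve of increased nuclear translocation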; note: potency is the fitted concentration of half-maximal effect); settings: U2OS GR-GFP nuclear translocation, laser cytometry, 2 h
Glucocorticoid receptor (Homo sapiens), sequence (P04150 whole entry, looked up, the tested form may be a part): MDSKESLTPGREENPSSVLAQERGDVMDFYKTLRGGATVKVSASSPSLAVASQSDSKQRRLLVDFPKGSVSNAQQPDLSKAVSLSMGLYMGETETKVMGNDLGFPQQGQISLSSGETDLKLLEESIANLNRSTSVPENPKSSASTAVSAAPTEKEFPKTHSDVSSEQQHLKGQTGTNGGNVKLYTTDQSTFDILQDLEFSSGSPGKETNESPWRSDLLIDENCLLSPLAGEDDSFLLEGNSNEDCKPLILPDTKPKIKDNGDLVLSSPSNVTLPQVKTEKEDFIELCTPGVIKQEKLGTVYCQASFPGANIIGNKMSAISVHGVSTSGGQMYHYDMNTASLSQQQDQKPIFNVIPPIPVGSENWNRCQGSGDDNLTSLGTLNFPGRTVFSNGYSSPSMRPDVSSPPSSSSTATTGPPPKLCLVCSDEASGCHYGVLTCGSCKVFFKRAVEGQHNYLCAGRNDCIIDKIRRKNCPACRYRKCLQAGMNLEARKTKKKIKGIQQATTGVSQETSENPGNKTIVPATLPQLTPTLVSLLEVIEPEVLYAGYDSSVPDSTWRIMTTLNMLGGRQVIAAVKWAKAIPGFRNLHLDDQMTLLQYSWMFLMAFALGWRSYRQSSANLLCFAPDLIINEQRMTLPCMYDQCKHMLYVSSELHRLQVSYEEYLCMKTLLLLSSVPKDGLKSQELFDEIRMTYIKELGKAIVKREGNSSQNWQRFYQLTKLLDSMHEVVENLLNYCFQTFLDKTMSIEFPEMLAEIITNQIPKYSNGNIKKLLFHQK

[16] = biological target: Glucocorticoid receptor (Homo sapiens) (UniProt P04150); test: GR-EFC Redistribution (AID 451; calls by dose curve; note: potency is the fitted concentration of half-maximal effect); settings: CHO-K1 GR-EFC translocation, beta-gal luminescence, 2 h
Procedure, shortened: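 CHO-K1 cells stably expressing nuclear-localized β-gal enzyme acceptor and GR fused C-terminally to the enzyme donor fragment; ligand-driven nuclear translocation restores β-gal by complementation. Compounds titrated up to 46 uM final, 2 h at 37 °C; luminescence read.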

[17] = biological target: Mitogen-activated protein kinase 10 (Mus musculus) (UniProt Q61831); test: JNK3 AlphaScreen Assay (AID 530; active = well fitted curve in either direction with a large enough effect, not every such curve was filed as active;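 note: kinase came from lysate of stimulated human HepG2 cells; potency is the fitted concentration of half-maximal effect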)
Procedure, shortened: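 JNK3 came from HepG2 lysates pre-activated with IL-1beta and TNF-alpha and phosphorylated biotinylated GST-cJun (1-79) at 10 uM ATP, pH 7.6, room temperature. Compounds were titrated. AlphaScreen signal used anti-phospho-cJun (Ser73) antibody.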

[18] = biological target: Cytochrome P450 2C9 (Homo sapiens) (UniProt P11712); test: qHTS Assay for Inhibitors and Substrates of Cytochrome P450 2C9 (AID 883); note: potency is the fitted concentration of half-maximal effect; nearly all actives have a fitted effect of over 60% in size
Procedure, shortened: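 A luminogenic readout tracked human CYP2C9 (10nM) converting deoxyluciferin (100uM, at KM) in 25mM KPO4 during 60 min at 37C with regenerated NADPH. Values normalized to 57uM sulphaphenazole as complete inhibition.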

[19] = biological target: Cytochrome P450 3A4 (Homo sapiens) (UniProt P08684); test: qHTS Assay for Activators of Cytochrome P450 3A4 (AID 885); note: nearly all actives have a fitted effect of over 65% in size
Cytochrome P450 3A4 (Homo sapiens), sequence (P08684 whole entry, looked up): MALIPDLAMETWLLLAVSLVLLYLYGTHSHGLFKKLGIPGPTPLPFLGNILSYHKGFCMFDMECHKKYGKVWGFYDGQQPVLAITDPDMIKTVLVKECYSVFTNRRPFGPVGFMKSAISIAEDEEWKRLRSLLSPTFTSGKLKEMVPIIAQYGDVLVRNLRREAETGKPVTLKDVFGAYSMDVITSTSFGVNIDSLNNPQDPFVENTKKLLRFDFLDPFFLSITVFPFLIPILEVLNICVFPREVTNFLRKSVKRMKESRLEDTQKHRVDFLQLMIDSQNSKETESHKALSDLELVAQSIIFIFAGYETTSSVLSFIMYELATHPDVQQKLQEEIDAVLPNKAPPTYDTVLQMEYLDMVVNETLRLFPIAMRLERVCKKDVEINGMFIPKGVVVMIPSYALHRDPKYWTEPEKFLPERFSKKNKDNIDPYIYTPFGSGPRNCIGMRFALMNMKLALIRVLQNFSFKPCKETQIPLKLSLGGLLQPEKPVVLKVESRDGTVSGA
Procedure, shortened: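 20nM CYP3A4 + 25uM Luciferin-PPXE (=KM), 200mM KPO4; cpd 10 min RT; NADPH regen, 60 min RT; stop w/ detection buffer, 20 min; luminescence. Normalized to 57 uM ketoconazole.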

[20] = biological target: Cytochrome P450 2D6 (Homo sapiens) (UniProt P10635); test: qHTS Assay for Inhibitors and Substrates of Cytochrome P450 2D6 (AID 891); note: potency is the fitted concentration of half-maximal effect; nearly all actives have a fitted effect of over 60% in size
Procedure, shortened: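 Human CYP2D6 (5 nM) with 30 uM Luciferin-ME EGE (at Km) in 100 mM KPO4, compound preincubated 10 min, then NADPH regeneration system for 60 min at room temperature. Luciferin read by luminescence; normalized to 1.43 uM quinidine.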

[21] = biological target: Cytochrome P450 2C19 (Homo sapiens) (UniProt P33261); test: qHTS Assay for Inhibitors and Substrates of Cytochrome P450 2C19 (AID 899); note: potency is the fitted concentration of half-maximal effect; nearly all actives have a fitted effect of over 60% in size
Procedure, shortened: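 NADPH-dependent conversion of Luciferin-H EGE (10uM, at KM) by 5nM enzyme in 50mM KPO4, 60 min at 37C following 10 min compound preincubation. Stopped with luciferin detection buffer; luminescence read after 20 min.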

[22] = biological target: DNA dC->dU-editing enzyme APOBEC-3G (Homo sapiens) (UniProt Q9HC16); test: qHTS for inhibitors of Vif-A3G interactions: Validation (AID 588379)
DNA dC->dU-editing enzyme APOBEC-3G (Homo sapiens), sequence (Q9HC16 whole entry, looked up): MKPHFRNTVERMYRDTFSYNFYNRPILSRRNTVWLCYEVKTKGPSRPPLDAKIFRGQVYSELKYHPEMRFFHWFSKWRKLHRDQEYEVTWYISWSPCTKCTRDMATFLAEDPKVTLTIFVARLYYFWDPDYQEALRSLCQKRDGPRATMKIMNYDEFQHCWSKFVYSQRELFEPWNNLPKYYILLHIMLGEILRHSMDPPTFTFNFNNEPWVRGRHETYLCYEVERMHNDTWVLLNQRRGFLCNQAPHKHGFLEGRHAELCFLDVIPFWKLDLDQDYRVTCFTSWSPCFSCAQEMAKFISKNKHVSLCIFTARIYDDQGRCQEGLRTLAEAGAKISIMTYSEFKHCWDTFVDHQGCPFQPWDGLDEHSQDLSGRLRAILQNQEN
Procedure, shortened: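 HeLa cells stably expressing Vif and A3G-eYFP, 700 cells/well, incubated overnight at 37 deg C, then exposed to compound overnight at 37 deg C. Inhibition of Vif-mediated degradation read as increased yellow fluorescence (Ex 488/Em 500-530) by laser-scanning cytometry.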

[23] = Primary qHTS for small molecule stabilizers of the endoplasmic reticulum resident proteome: Secreted ER Calcium Modulated Protein (SERCaMP) assay (AID 1508630)
Procedure, shortened: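 GLuc-SERCaMP-expressing SH-SY5Y cells, pretreated 16 h with compound, are challenged with thapsigargin to empty ER calcium stores; after 4 h, coelenterazine is added directly to the medium and luminescence is imaged.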

[24] = biological target: Glutathione peroxidase 1 (Homo sapiens) (UniProt P07203); test: Primary qHTS Assay for Inhibitors of Recombinant Selenoprotein Glutathione Peroxidase 1 (GPX1) (AID 1845191); note: nearly all actives have a fitted effect of over 65% in size
Glutathione peroxidase 1 (Homo sapiens), sequence (P07203 whole entry, looked up): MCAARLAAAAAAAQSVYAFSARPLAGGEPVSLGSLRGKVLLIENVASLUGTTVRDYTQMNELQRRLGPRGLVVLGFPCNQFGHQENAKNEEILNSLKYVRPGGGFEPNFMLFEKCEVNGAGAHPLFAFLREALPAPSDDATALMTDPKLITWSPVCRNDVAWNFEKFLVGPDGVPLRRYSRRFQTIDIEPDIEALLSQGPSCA
Procedure, shortened: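 Recombinant GPX1 (10 nM final) was preincubated with compound for 30 min at room temperature, then reacted with 1 mM GSH, 0.5 mM CHP, 0.5 mM NADPH and 100 nM glutathione reductase; NADPH fluorescence (340/450 nm) was read at 0 and 15 min.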

Measured: Potency

O=c1oc2ccc3ccccc3c2cc1-c1nnc(Nc2cc(C(F)(F)F)ccc2Cl)s1
inactive: Furin (Homo sapiens) | [1] | [2]

CCCCOc1ccc(C2C(=O)N(C3CCCCC3)CC(=O)N2C2CCCCC2)cc1 (centres undefined)
inactive: Furin (Homo sapiens) | [3] | [4] | [2]

Clc1ccc(-c2nn3c(COc4cc(Cl)c(OCc5nnc6sc(-c7ccc(Cl)cc7)nn56)cc4Cl)nnc3s2)cc1
inactive: [6]
active: [5] 20 µM | [1] 6.31 µM | [7] 14.1 µM | [8] 28.2 µM

O=C(COc1ccccc1)Nc1ccc(C(=O)OCc2cc(=O)n3nc(C4CC4)sc3n2)cc1
inactive: Furin (Homo sapiens) | [1] | [2]

CC(C)CN1CC(COc2ccc3ccccc3c2)Oc2ccnc(-c3ccc(OCC(=O)O)cc3)c2C1=O (centres undefined)
active: [7] 355 µM | [8] 39.8 µM
inactive: Furin (Homo sapiens) | [2]

CCOC(=O)c1ccc(NC(=O)CSc2nc(-c3ccc(OC)cc3)cc(C(F)(F)F)c2C#N)cc1
inactive: Furin (Homo sapiens) | [9] | [10] | [11] | [12] | [13]

CCOC(=O)c1ccc(NC(=O)CSc2nc(-c3cccs3)cc(C(F)(F)F)c2C#N)cc1
inactive: [14] | Furin (Homo sapiens) | [2]

C=CC(C)(C)c1[nH]c2ccccc2c1C1=C(O)C(=O)C(c2c[nH]c3c(CC=C(C)C)cccc23)=C(O)C1=O
active: [17] 6.31 µM | [18] 7.94 µM | [20] 0.0063 µM | [21] 1.26 µM | [1] 49.4 µM | [8] 0.631 µM | [9] 4.98 µM
inactive: [15] > 46 µM | [16] > 46 µM | [19] | [22] | Furin (Homo sapiens) | [3] | [4] | [2] | [23] | [10] | [24]

O=C(COc1ccccc1C(=O)OCC(=O)Nc1cccc2ccccc12)Nc1ccc(Br)cc1
inactive: Furin (Homo sapiens) | [8] | [2]
